From ChEMBL document CHEMBL4296182, “CO-ADD screening of NIH NCI Diversity Set V”
For part of these data: Results with a measured potency or affinity are listed apart.

Assays:
Staphylococcus aureus = test: Antibacterial activity against Staphylococcus aureus MRSA ATCC 43300 (CO-ADD:GP_020); MIC in CAMBH media using NBS plates, by Resazurin F(560/590); assay type: functional; details: Concentration 20 uM, ASSAY_TEST Inhibition of Bacterial Growth, detection method Resazurin, Fluorescence (ex560/em590), MEDIA CAMHB, plate type 384well, CORNING #3640, time 18 hr
Acinetobacter baumannii = test: Antibacterial activity against Acinetobacter baumannii ATCC 19606 (CO-ADD:GN_034); MIC in CAMBH media using NBS plates, by Resazurin F(560/590); assay type: functional; details: Concentration 20 uM, ASSAY_TEST Inhibition of Bacterial Growth, detection method Resazurin, Fluorescence (ex560/em590), MEDIA CAMHB, plate type 384well, CORNING #3640, time 18 hr
Escherichia coli = test: Antibacterial activity against Escherichia coli ATCC 25922 (CO-ADD:GN_001); MIC in CAMBH media using NBS plates, by Resazurin F(560/590); assay type: functional; details: Concentration 20 uM, ASSAY_TEST Inhibition of Bacterial Growth, detection method Resazurin, Fluorescence (ex560/em590), MEDIA CAMHB, plate type 384well, CORNING #3640, time 18 hr
Klebsiella pneumoniae = details: Concentration 20 uM; ASSAY_TEST Inhibition of Bacterial Growth; detection method Absorption (OD600); MEDIA CAMHB; plate type 384well; NBS; CORNING #3640; time 18 hr
Candida albicans = details: 20 µM
Cryptococcus neoformans = details: Concentration 20 uM; ASSAY_TEST Inhibition of Fungal Growth; detection method Resazurin; Absorption (OD600-OD570); plate type 384well; NBS; CORNING #3640

| Structure (SMILES) | Inhibition (Staphylococcus aureus) | Inhibition (Acinetobacter baumannii) | Inhibition (Escherichia coli) | Inhibition (Klebsiella pneumoniae) | Inhibition (Candida albicans) | Inhibition (Cryptococcus neoformans) |
| --- | --- | --- | --- | --- | --- | --- |
| CN(C)c1ccc(/C=C/C(=O)c2cc(Cl)ccc2O)cc1 | 14.9% | -19.64% | 10.48% | 1% | 8.13% | -6.08% |
| O=c1[nH]c2c(cnn2-c2ccc(Cl)cc2)c(=O)n1-c1cccc(Cl)c1 | 5.86% | 6.48% | -10.38% | 28.41% | 2.46% | -10.88% |
| CC(C)(CO)N1CCN(C(S)=Nc2ccccc2)CC1 | -0.05% | 2.01% | -1.36% | 29.13% | 8.13% | -5.08% |
| CCOC(=O)c1c(C)oc(C)c(C(=O)OCC)c1=O | 10.05% | 8.54% | -0.85% | 10.69% | 0.83% | -7.36% |
| CSc1nsc(NN)n1 | 4.83% | -22.35% | 5.94% | 8.53% | 8.71% | -11.9% |
| Cc1cc2nc3ccc(N(C)C)cc3[s+]c2cc1N.[Cl-] [TOLONIUM CHLORIDE] | -5.05% | -12.21% | 2.47% | 19.75% | 1.87% | -7.34% |
